Test results reported in PubChem BioAssay (NCATS).
Results filed as inconclusive are left out. The source made the active and inactive calls. The call rests on the fitted dose curve; in most records, active means well fitted cell-killing curve with a large enough effect; inconclusive means small, poorly fitted or top-dose-only effect, or effect the other way; inactive means flat fitted curve, though single readings scatter.

Experiments:
Experiment in all cases: Primary qHTS to identify gynecologic anti-cancer compounds using libraries of approved drugs and bioactive compounds (AID 1345084); further: nearly all actives have a fitted effect of over 55% in size
C33A = details: Gynecologic cancer cell panel viability, ATPlite luminescence, 48 h; series mostly up to 57.5 µM
Method in brief: (§1)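 Measured: luminescence after ATPlite addition (15 min, RT). Exposure: 48 h, 37 C, 5% CO2.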

CAOV3 = details: Gynecologic cancer cell panel viability, ATPlite luminescence, 48 h; series mostly up to 57.5 µM
Method in brief: as §1

CASKI = details: Gynecologic cancer cell panel viability, ATPlite luminescence, 48 h; series mostly up to 57.5 µM
Method in brief: as §1

Es-2 = details: Gynecologic cancer cell panel viability, ATPlite luminescence, 48 h; series mostly up to 57.5 µM
Method in brief: as §1

HeLa = details: Gynecologic cancer cell panel viability, ATPlite luminescence, 48 h; series mostly up to 57.5 µM
Method in brief: as §1

Hek293T = details: Gynecologic cancer cell panel viability, ATPlite luminescence, 48 h, control line for the selectivity index; series mostly up to 57.5 µM
Method in brief: as §1

JEG-3 = details: Gynecologic cancer cell panel viability, ATPlite luminescence, 48 h; series mostly up to 57.5 µM
Method in brief: as §1

OV90 = details: Gynecologic cancer cell panel viability, ATPlite luminescence, 48 h; series mostly up to 57.5 µM
Method in brief: as §1

PA-1 = details: Gynecologic cancer cell panel viability, ATPlite luminescence, 48 h; series mostly up to 57.5 µM
Method in brief: as §1

SKOV3 = details: Gynecologic cancer cell panel viability, ATPlite luminescence, 48 h; series mostly up to 57.5 µM
Method in brief: as §1

Tov-21-G = details: Gynecologic cancer cell panel viability, ATPlite luminescence, 48 h; series mostly up to 57.5 µM
Method in brief: as §1

Tov112D = details: Gynecologic cancer cell panel viability, ATPlite luminescence, 48 h; series mostly up to 57.5 µM
Method in brief: as §1
On the % scale 0 is the no-effect control and ±100 the full control effect.

O=C(CO)[C@@H](O)[C@H](O[C@@H]1O[C@H](CO)[C@H](O)[C@H](O)[C@H]1O)[C@H](O)CO
inactive: Potency (C33A) | Potency (CAOV3) | Potency (CASKI) | Potency (Es-2) | Potency (HeLa) | Potency (Hek293T) | Potency (JEG-3) | Potency (OV90) | Potency (PA-1) | Potency (SKOV3) | Potency (Tov-21-G) | Potency (Tov112D)

CC1OC(OC2C(C)OC(OC3C(OC(=O)C45CCC(C)(C)CC4C4=CCC6C7(C)CCC(OC8OC(C(=O)O)C(O)C(O)C8OC8OC(CO)C(O)C(OC9OC(C)C(O)C(O)C9O)C8O)C(C)(CO)C7CCC6(C)C4(C)CC5)OC(CO)C(O)C3O)C(O)C2O)C(O)C(O)C1O (stereo unspecified)
inactive: activity change, negative = cytotoxicity (C33A) 1.01% [at 6.55 µM] | activity change, negative = cytotoxicity (CAOV3) 6.9% [at 6.55 µM] | activity change, negative = cytotoxicity (CASKI) 16.9% [at 6.55 µM] | activity change, negative = cytotoxicity (Es-2) 0.662% [at 6.55 µM] | activity change, negative = cytotoxicity (HeLa) 5.48% [at 6.55 µM] | activity change, negative = cytotoxicity (Hek293T) -2.51% [at 6.55 µM] | activity change, negative = cytotoxicity (JEG-3) 4.23% [at 6.55 µM] | activity change, negative = cytotoxicity (OV90) 11.5% [at 6.55 µM] | activity change, negative = cytotoxicity (PA-1) 0.842% [at 6.55 µM] | activity change, negative = cytotoxicity (SKOV3) 0% [at 6.55 µM] | activity change, negative = cytotoxicity (Tov-21-G) 2.91% [at 6.55 µM] | activity change, negative = cytotoxicity (Tov112D) 13.7% [at 6.55 µM]

CC/C=C\[C@H](O)[C@H](O)C1=C(C)C(=O)[C@]2(O1)C(=O)N[C@@](OC)(C(=O)c1ccccc1)[C@@H]2O
inactive: Potency (C33A) | Potency (CAOV3) | Potency (CASKI) | Potency (Es-2) | Potency (HeLa) | Potency (Hek293T) | Potency (JEG-3) | Potency (OV90) | Potency (PA-1) | Potency (SKOV3) | Potency (Tov-21-G) | Potency (Tov112D)

O=C1Nc2ccccc2C(O)(c2ccccc2)C1O (stereo unspecified)
inactive: Potency (C33A) | Potency (CAOV3) | Potency (CASKI) | Potency (Es-2) | Potency (HeLa) | Potency (Hek293T) | Potency (JEG-3) | Potency (OV90) | Potency (PA-1) | Potency (SKOV3) | Potency (Tov-21-G) | Potency (Tov112D)

CCCn1c(=O)c2[nH]c(-c3ccc(OCC(=O)O)cc3)nc2n(CCC)c1=O
inactive: Potency (C33A) | Potency (CAOV3) | Potency (CASKI) | Potency (Es-2) | Potency (HeLa) | Potency (Hek293T) | Potency (JEG-3) | Potency (OV90) | Potency (PA-1) | Potency (SKOV3) | Potency (Tov-21-G) | Potency (Tov112D)

CC1=CC(=O)CC(C)(C)[C@H]1/C=C/C(CO)O[C@@H]1O[C@H](CO)[C@@H](O)[C@H](O)[C@H]1O (stereo partly specified)
inactive: Potency (C33A) | Potency (CAOV3) | Potency (CASKI) | Potency (Es-2) | Potency (HeLa) | Potency (Hek293T) | Potency (JEG-3) | Potency (OV90) | Potency (PA-1) | Potency (SKOV3) | Potency (Tov-21-G) | Potency (Tov112D)

C/C(=C\CCC1(C)C2CCC(C2)C1(C)O)C(=O)O (stereo unspecified)
inactive: Potency (C33A) | Potency (CAOV3) | Potency (CASKI) | Potency (Es-2) | Potency (HeLa) | Potency (Hek293T) | Potency (JEG-3) | Potency (OV90) | Potency (PA-1) | Potency (SKOV3) | Potency (Tov-21-G) | Potency (Tov112D)

C/C=C(\C)C(=O)O[C@@H]1CC2[C@@H](CC=C3C[C@@H](O[C@H]4C[C@H](OC)[C@H](O[C@H]5C[C@H](OC)[C@H](O[C@@H]6O[C@H](C)[C@@H](O[C@H]7C[C@H](OC)[C@H](O[C@@H]8O[C@H](CO)[C@@H](O)[C@H](O)[C@H]8O)[C@@H](C)O7)[C@H](OC)[C@H]6O)[C@@H](C)O5)[C@@H](C)O4)CC[C@@]32C)[C@@]2(O)CC[C@H](C(C)=O)[C@@]12C (stereo partly specified)
inactive: activity change, negative = cytotoxicity (C33A) 1.36% [at 6.55 µM] | activity change, negative = cytotoxicity (CAOV3) 9.95% [at 6.55 µM] | activity change, negative = cytotoxicity (CASKI) 2.06% [at 6.55 µM] | activity change, negative = cytotoxicity (Es-2) -1.14% [at 6.55 µM] | activity change, negative = cytotoxicity (HeLa) -0.318% [at 6.55 µM] | activity change, negative = cytotoxicity (Hek293T) -2.04% [at 6.55 µM] | activity change, negative = cytotoxicity (JEG-3) -4.6% [at 6.55 µM] | activity change, negative = cytotoxicity (OV90) -1.27% [at 6.55 µM] | activity change, negative = cytotoxicity (PA-1) -4.92% [at 6.55 µM] | activity change, negative = cytotoxicity (SKOV3) -3.56% [at 6.55 µM] | activity change, negative = cytotoxicity (Tov-21-G) -5.17% [at 6.55 µM] | activity change, negative = cytotoxicity (Tov112D) 5.73% [at 6.55 µM]

CNS(=O)(=O)CC1CCC(N(C)c2ncnc3[nH]ccc23)CC1 (stereo unspecified)
inactive: Potency (C33A) | Potency (CAOV3) | Potency (CASKI) | Potency (Es-2) | Potency (HeLa) | Potency (Hek293T) | Potency (JEG-3) | Potency (OV90) | Potency (PA-1) | Potency (SKOV3) | Potency (Tov-21-G) | Potency (Tov112D)

CC[C@H]1OC(=O)[C@H](C)[C@@H](O[C@H]2C[C@@](C)(OC)[C@@H](O)[C@H](C)O2)[C@H](C)[C@@H](O[C@@H]2O[C@H](C)C[C@H](N(C)C)[C@H]2O)[C@](C)(O)C[C@@H](C)C(=O)[C@H](C)[C@H]2OC(=O)O[C@@]21C
inactive: Potency (C33A) | Potency (CAOV3) | Potency (CASKI) | Potency (Es-2) | Potency (HeLa) | Potency (Hek293T) | Potency (JEG-3) | Potency (OV90) | Potency (PA-1) | Potency (SKOV3) | Potency (Tov-21-G) | Potency (Tov112D)

C=C[C@H]1[C@H](O[C@@H]2O[C@H](CO)[C@@H](O)[C@H](O)[C@H]2O)OC=C(C(=O)OC)[C@H]1CCOC(=O)c1cc(O)c(O)c(O)c1
inactive: Potency (C33A) | Potency (CAOV3) | Potency (CASKI) | Potency (Es-2) | Potency (HeLa) | Potency (Hek293T) | Potency (JEG-3) | Potency (OV90) | Potency (PA-1) | Potency (SKOV3) | Potency (Tov-21-G) | Potency (Tov112D)

C[C@@H]1C(=O)O[C@H]2[C@H](O)C34[C@H]5C[C@@H](C(C)(C)C)C36[C@@H](OC(=O)[C@@H]6O)O[C@@]4(C(=O)O5)[C@@]12O (stereo partly specified)
inactive: Potency (C33A) | Potency (CAOV3) | Potency (CASKI) | Potency (Es-2) | Potency (HeLa) | Potency (Hek293T) | Potency (JEG-3) | Potency (OV90) | Potency (PA-1) | Potency (SKOV3) | Potency (Tov-21-G) | Potency (Tov112D)

COC(=O)[C@H](O)[C@H]1C(C)(C)[C@H](OC(=O)C(C)C)[C@@]2(O)C(=O)[C@]1(C)C1CC[C@]3(C)C(CC(=O)O[C@H]3c3ccoc3)[C@]13O[C@@H]32 (stereo partly specified)
inactive: Potency (C33A) | Potency (CAOV3) | Potency (CASKI) | Potency (Es-2) | Potency (HeLa) | Potency (Hek293T) | Potency (JEG-3) | Potency (OV90) | Potency (PA-1) | Potency (SKOV3) | Potency (Tov-21-G) | Potency (Tov112D)
